Over roughly 33,000 sequences, “E-score (-0.5 to 0.5)” has its median near -0.0059; the highest 2% begin near 0.26. Only a selection was taken, and the highest values are over-represented in it overall.

For this experiment, the target named is T1, Cin5 (UniProt P40917).
T1 sequence: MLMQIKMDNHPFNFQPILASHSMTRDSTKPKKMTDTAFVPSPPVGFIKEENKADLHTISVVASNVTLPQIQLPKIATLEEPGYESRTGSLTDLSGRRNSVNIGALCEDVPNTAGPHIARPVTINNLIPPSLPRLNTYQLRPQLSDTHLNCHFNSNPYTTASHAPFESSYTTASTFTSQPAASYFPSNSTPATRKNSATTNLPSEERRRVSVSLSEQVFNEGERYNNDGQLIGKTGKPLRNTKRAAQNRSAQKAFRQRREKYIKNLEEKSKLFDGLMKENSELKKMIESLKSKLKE
Nature of the experiment: PBM E-score (8-mer binding enrichment) (E-score (-0.5 to 0.5)); higher = stronger / more preferred TF binding. The following applies: protein concentration: 100 nM; construct: GST-full length. How it is done:
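Universal 'all 10-mer' protein binding microarrays (Agilent AMADID 015681) probed with GST-tagged S. cerevisiae TFs (full-length or DBD) made by in vitro transcription/translation (PURExpress), about 100-200 nM. Bound TF was detected with fluorescent anti-GST. Each ungapped 8-mer (which stands for itself and its reverse complement) is scored by the PBM enrichment score (E-score), a modified Wilcoxon-Mann-Whitney statistic from -0.5 to +0.5, computed with the Universal PBM Analysis Suite. Scale: above 0.35 generally sequence-specific binding.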
With CAATACAC, the “PBM E-score” value is 0.00745. As for AAAGATAC, the “PBM E-score” value was 0.186.

Regarding ATCTGAAT, the “PBM E-score” value is 0.0915. Regarding ATAAATTG, the “PBM E-score” value was determined as 0.272.

With CGACGAAG, the “PBM E-score” value was -0.0192.

CGCGGTAC: the “PBM E-score” value was -0.0212.

Turning to ATATCTCA, the “PBM E-score” value was 0.277. Take GCTTCTAA: the “PBM E-score” value turned out to be -0.109. Take CTGCTTTA: the “PBM E-score” value was 0.278. In the case of AAAAAACA, the “PBM E-score” value stood at 0.284. CCGGAACA: the “PBM E-score” value is 0.145. Take GCACCGAC: the “PBM E-score” value stood at -0.0796. Take ATACTGAC: the “PBM E-score” value stood at 0.192. In the case of ACATAAAG, the “PBM E-score” value was 0.00631. In the case of GTCACAAA, the “PBM E-score” value stood at -0.0564.

In the case of GTAGTCAC, the “PBM E-score” value was determined as -0.185. For CATTAGTA, the “PBM E-score” value was 0.188. Consider AAATAAAT, for which the “PBM E-score” value was 0.246.

Regarding ATAATCAC, the “PBM E-score” value is 0.233. Take ACCTAATA: the “PBM E-score” value was 0.246.

With AAGCAACA, the “PBM E-score” value came out at 0.162. Take AAGTCAGC: the “PBM E-score” value was determined as 0.293. On to AATATTCC, for which the “PBM E-score” value came out at 0.289. Take CGTAAAGC: the “PBM E-score” value stood at -0.147. As for ATTTGTTC, the figure is 0.307; as for CGTAATCC, 0.383.

CGCAGCGC: the “PBM E-score” value was -0.138.

For the sequence GATTCACA, the “PBM E-score” value was 0.0537. Turning to GTATTCGA, the “PBM E-score” value stood at -0.0476.

In the case of CTGGGAAG, the “PBM E-score” value came out at -0.0869. As to GTTGTTAA, the “PBM E-score” value is 0.284. As for GTCACCGA, the figure is -0.12; as for ACGCAAAT, -0.0291; as for ATACATAT, 0.318. Consider AAACCATT, for which the “PBM E-score” value amounted to 0.045. In the case of GCATAATA, the “PBM E-score” value worked out at 0.235. With GATCCCCC, the “PBM E-score” value is -0.426. In the case of CGGGCCCC, the “PBM E-score” value turned out to be -0.12. With GTGGAATA, the “PBM E-score” value was found to be 0.193. With AACGGGAG, the “PBM E-score” value is -0.0138. For the sequence CGGGTGTA, the “PBM E-score” value is 0.0316. For the sequence CCCTATGA, the “PBM E-score” value came to -0.066. Regarding CATAGCAA, the “PBM E-score” value was 0.111. In the case of ACTTCGCC, the “PBM E-score” value worked out at 0.0471. To CCGCGGAG belongs 0.0845. In the case of TCAGATAA, the “PBM E-score” value amounted to 0.184. On to CAATCTGC, for which the “PBM E-score” value was -0.0434.

Consider CGGAATCA, for which the “PBM E-score” value stood at 0.27. Turning to GCTCTACC, the “PBM E-score” value is -0.288.

For AAGTCAAC, the “PBM E-score” value is 0.0456. As for ATTATTTA, the figure is 0.319; as for CATAAGCA, 0.336. For AGCTGCTA, the “PBM E-score” value stood at -0.0218. To AAGTAATT belongs 0.181. To TATCATAA belongs 0.272. To ATAAGCAC belongs 0.175; to AGACTCCG, -0.121.

For ATACGCAA, the “PBM E-score” value was determined as 0.217. Take CTGATGTA: the “PBM E-score” value came to 0.266.

For the sequence CTTATTCA, the “PBM E-score” value is 0.142. Turning to ACTTTTAA, the “PBM E-score” value was 0.0259.

On to CGTTTCCA, for which the “PBM E-score” value was 0.0865. As to GACAGTCA, the “PBM E-score” value is -0.165. Regarding TCGTCGAA, the “PBM E-score” value stood at -0.161.

Consider GAACGTAC, for which the “PBM E-score” value was -0.115.

With CATTTATC, the “PBM E-score” value is 0.0882. For GCTATCCC, the “PBM E-score” value is -0.129.

On to GGAACAAC, for which the “PBM E-score” value is 0.0525.

On to AATACCTC, for which the “PBM E-score” value stood at 0.0347. For the sequence GGACTAAC, the “PBM E-score” value is -0.232. Consider CATAACAA, for which the “PBM E-score” value was 0.252. CTTTATAA: the “PBM E-score” value turned out to be -0.0352. As to CTATTAAA, the “PBM E-score” value was 0.00048. Turning to TACATACA, the “PBM E-score” value was 0.238. As for CCACATAG, the figure is -0.0996. On to TCGATGCA, for which the “PBM E-score” value was determined as 0.152. In the case of CTTACACC, the “PBM E-score” value was determined as -0.0748. As for CCAAAGCG, the figure is -0.0566. To ACATAAAC belongs 0.263; to AATGGCTC, 0.0552; to CCATATTA, 0.169. For AAGGCACC, the “PBM E-score” value was -0.0903. As for GTCAGCGA, the figure is -0.0481; as for ACGCCCGA, -0.032.

For the sequence CAATTATA, the “PBM E-score” value was 0.126.

For the sequence AATATGAG, the “PBM E-score” value was 0.0321. As to GAGCGAGA, the “PBM E-score” value is 0.166.

On to ATTTCCCG, for which the “PBM E-score” value turned out to be 0.258. On to ATTGCTTA, for which the “PBM E-score” value stood at 0.259. As for AAACATGG, the figure is 0.0681; as for AAGGAAAT, 0.0752. As for ATTTTATG, the figure is 0.208; as for AGATCACT, 0.112; as for GGAGGGGA, -0.0844.

As to ACGGCAAA, the “PBM E-score” value is 0.0612.

On to CCCAGTTC, for which the “PBM E-score” value is 0.175.

For CCTTTGCA, the “PBM E-score” value came to -0.0748.

Turning to GTTATATA, the “PBM E-score” value is 0.271.
